Laboratory results as given in PubChem BioAssay (Tox21).
Results filed as inconclusive are left out. Calls of active or inactive are those of the source. Unless noted, the call rests on the fitted dose curve; in most records, active means well fitted curve in the direction sought with a large enough effect in the repeat runs; inconclusive means weak or mixed curves; inactive means no such curve, though single readings can be large; an effect the other way counts as inactive or inconclusive.

Experiments:
[1] = qHTS assay to identify small molecule agonists of the vitamin D receptor (VDR) signaling pathway - cell viability counter screen (AID 743224); further: series mostly up to about 63 µM; nearly all actives have a fitted effect of over 50% in size
Procedure, shortened: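 Compounds were pin-transferred onto VDR-bla cells plated 4 h earlier; following 16 h incubation at 37C, cell viability was quantified by CellTiter-Glo luminescence after 30 min at room temperature.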

[2] = qHTS assay to identify small molecule antagonists of the vitamin D receptor (VDR) signaling pathway - cell viability counter screen (AID 743225); further: nearly all actives have a fitted effect of over 50% in size
Procedure, shortened: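 Luminescent cell viability (CellTiter-Glo) in VDR-bla HEK 293T cells after 16 h compound exposure at 37C in the presence of 3 nM final 1-alpha,25-dihydroxy vitamin D3.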

[3] = qHTS assay to identify small molecule agonists of the NFkB signaling pathway (AID 1159509; active means well fitted curve in the direction sought with a large enough effect in the signal ratio in the repeat runs, not every such curve was filed as active; the % refers to the signal ratio; further: series mostly up to about 61 µM)
Procedure, shortened: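 Readout: FRET fluorescence, 405 nm excitation, 460/530 nm emission; beta-lactamase expression disrupts FRET. Cells: ME-180 stably carrying NF-kB-driven bla reporter. Compound exposure 5 hr, 37 C, 5% CO2.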

[4] = qHTS assay to identify small molecule agonists of the NFkB signaling pathway - cell viability counter screen (AID 1159515; calls by dose curve; further: series mostly up to about 61 µM; nearly all actives have a fitted effect of over 55% in size)
Procedure, shortened: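 Parallel cytotoxicity counter screen in ME-180 cells carrying an NFkB-response-element beta-lactamase reporter, 2,000 cells/well. Compound exposure lasted 5 hr at 37 C, 5% CO2. Cell viability was quantified by CellTiter-Glo luminescence.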

[5] = qHTS assay to identify small molecule agonists of the endoplasmic reticulum stress response signaling pathway (AID 1159516; active means well fitted activation curve with a large enough effect in the signal ratio in the repeat runs, not every such curve was filed as active; the % refers to the signal ratio)
Procedure, shortened: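 Using a HeLa line with an ESRE-driven beta-lactamase gene, agonist activity was measured by FRET substrate fluorescence (460 and 530 nm emission) after cells were treated with compounds for 5 hr at 37 C and 5% CO2.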

[6] = qHTS assay to identify small molecule agonists of the endoplasmic reticulum stress response signaling pathway - cell viability counter screen (AID 1159517; calls by dose curve;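 further: HeLa cells carrying an ER stress response element beta-lactamase reporter; series mostly up to about 61 µM; nearly all actives have a fitted effect of over 50% in size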)
Procedure, shortened: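 After overnight attachment, ESRE-bla HeLa cells were treated with Tox21 library compounds for 5 hr. CellTiter-Glo luminescence, read 30 min post-addition at room temperature, reported viability.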

[7] = qHTS assay to identify small molecule antagonists of the retinoid-related orphan receptor gamma (ROR-gamma) signaling pathway - cell viability counter screen (AID 1159520); further: nearly all actives have a fitted effect of over 50% in size
Procedure, shortened: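 Cytotoxicity was read from cellular ATP (CellTiter-Glo luminescence) after 16 hr at 37 C with 1 uM doxycycline induction. The inducer was added 2 hr after compound transfer to Tet-on ROR gamma CHO cells.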

[8] = target: Nuclear receptor ROR-gamma (Homo sapiens) (UniProt P51449); test: qHTS assay to identify small molecule antagonists of the retinoid-related orphan receptor gamma (ROR-gamma) signaling pathway (AID 1159521)
Procedure, shortened: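 CHO cells expressing RORγ under a TET-on promoter, luciferase under RORE control. Dox 1 uM final, 16 h; compounds added 2 h prior. Luminescence decrease measured.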

[9] = qHTS assay to identify small molecule agonists of the AP-1 signaling pathway - cell viability counter screen (AID 1159525; calls by dose curve; further: nearly all actives have a fitted effect of over 55% in size)
Procedure, shortened: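 Intracellular ATP by Cell Titer Glo luminescence (30 min, RT) in the same ME-180 AP-1-bla wells after the 5 h compound exposure at 37 °C. Normalised to tetra n-octyl ammonium bromide and DMSO controls.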

[10] = qHTS assay to identify small molecule agonists of the AP-1 signaling pathway (AID 1159526; calls by dose curve)
[11] = qHTS assay to identify small molecule agonists of the RXR signaling pathway - cell viability counter screen (AID 1159529)
Procedure, shortened: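 Same-well viability check after the LiveBLAzer FRET read: CellTiter-Glo added, luminescence measured after 30 min at room temperature. Reporter HEK 293T cells had been treated with compounds for 16 hr following a 5 hr preincubation.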

[12] = qHTS assay to identify small molecule antagonists of the retinoid acid receptor (RAR) signaling pathway - cell viability counter screen (AID 1159551); further: nearly all actives have a fitted effect of over 35% in size
Procedure, shortened: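 ATP-based viability, C3RL4 cells, 6 h at 37 C with 1 uM final retinol co-added after compound; luminescence read 30 min post CellTiter-Glo, RT.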

[13] = qHTS assay to identify small molecule antagonists of the retinoic acid receptor (RAR) signaling pathway (AID 1159552; further: nearly all actives have a fitted effect of over 50% in size)
Procedure, shortened: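 Readout: luciferase luminescence, 30 min post-reagent at RT. Setup: C3RL4 RARE reporter cells, compounds plus retinol 1 uM final, 6 hr incubation at 37 C and 5% CO2.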

[14] = target: Retinoic acid receptor RXR-alpha (Homo sapiens) (UniProt P19793); test: qHTS assay to identify small molecule agonists of the RXR signaling pathway (AID 1159527; calls by dose curve; further: nearly all actives have a fitted effect of over 35% in size)
Procedure, shortened: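 Beta-lactamase reporter assay, agonist format. Engineered HEK 293T line, charcoal-stripped FBS at 2%, overnight (16 hr) exposure, fluorescence at 460 and 530 nm after 405 nm excitation.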

[15] = qHTS assay to identify small molecule agonists of the retinoic acid receptor (RAR) signaling pathway (AID 1159553)
Procedure, shortened: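 Quantitative high-throughput format: the Tox21 10K library was tested on C3RL4 RARE-luciferase cells for 6 hr at 37 C and 5% CO2, with luminescence measured after a 30 min room-temperature reagent step.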

[16] = qHTS assay to identify small molecule antagonists of the estrogen related receptor (ERR) signaling pathway - cell viability counter screen (AID 1224818);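 further: series mostly up to about 46 µM; viability measured after 17.5 h of compound exposure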
Procedure, shortened: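 Quantitative high-throughput viability counter screen in ERR cells. Compounds (DMSO) incubated 17.5 h at 37 C; read-out was CellTiter-Fluor fluorescence.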

[17] = qHTS assay to identify small molecule antagonists of the estrogen related receptor signaling pathway with the pleiotropic PPARgamma coactivator (PGC) cell viability counter screen (AID 1224822; further: series mostly up to about 46 µM)
Procedure, shortened: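 Cytotoxicity in the PGC/ERR cell line is assessed with CellTiter-Fluor, read as fluorescence intensity 30 min after reagent addition, following 17.5 h compound treatment at 37 C.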

[18] = qHTS assay to identify small molecule antagonists of the estrogen related receptor (ERR) signaling pathway (AID 1224819)
Procedure, shortened: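 ERR reporter cell line (NTP) plated at 2,000 cells/well, settled 6 h at 37C/5% CO2, then exposed to LOPAC compounds for 18 h at 37C. One-Glo luciferase luminescence read after 30 min at room temperature.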

[19] = qHTS assay to identify small molecule agonists of the estrogen related receptor (ERR) signaling pathway (AID 1224820)
Procedure, shortened: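 Luminescence readout (One-Glo, 30 min RT) from NTP-supplied ERR cell line exposed to compounds for 18 h at 37 C. Cells seeded 2,000 per well and pre-incubated 6 h before pin-tool compound transfer.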

[20] = tested on: estrogen-related receptor alpha (ERRalpha) with PGC-1alpha coactivator, human; test: qHTS assay to identify small molecule antagonists of the estrogen related receptor signaling pathway with the pleiotropic PPARgamma coactivator (PGC) (AID 1224821; calls by dose curve)
Procedure, shortened: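 PGC/ERR reporter cells; 6 h pre-incubation 37 C/5% CO2; pin-tool compound in DMSO, 18 h 37 C; One-Glo added, 30 min RT; luminescence read. qHTS antagonist mode.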

Measured: Potency

Retinoic acid receptor RXR-alpha (Homo sapiens), sequence (P19793 whole entry, looked up): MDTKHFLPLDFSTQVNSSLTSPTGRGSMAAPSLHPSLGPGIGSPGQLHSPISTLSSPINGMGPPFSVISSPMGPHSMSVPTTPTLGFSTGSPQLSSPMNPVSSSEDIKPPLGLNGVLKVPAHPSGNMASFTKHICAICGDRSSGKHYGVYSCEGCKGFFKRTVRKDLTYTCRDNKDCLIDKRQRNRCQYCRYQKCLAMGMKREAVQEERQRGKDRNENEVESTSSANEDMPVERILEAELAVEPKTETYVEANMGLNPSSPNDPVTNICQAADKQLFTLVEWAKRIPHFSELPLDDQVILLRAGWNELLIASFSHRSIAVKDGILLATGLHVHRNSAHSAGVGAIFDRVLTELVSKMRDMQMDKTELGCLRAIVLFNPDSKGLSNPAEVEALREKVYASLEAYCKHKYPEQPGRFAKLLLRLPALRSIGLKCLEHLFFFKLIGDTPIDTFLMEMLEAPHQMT

CCCCCCCCCCCC
not listed: [14] | [15] | [16] | [17] | [18] | [19] | [20]
inactive: all other assays above

Cc1[nH]c(=O)c(C#N)cc1-c1ccc2nccn2c1
not listed: [5] | [18] | [19] | [20]
inactive: all other assays above

Cn1cc(S(C)=O)c(=O)c2ccc(F)cc21 (stereo not drawn)
not listed: [14] | [15] | [16] | [17] | [18] | [19] | [20]
inactive: all other assays above

CC(=O)Nc1ccc(S(N)(=O)=O)cc1
inactive: [1] | [3] | [4] | [5] | [6] | [7] | [8] | [9] | [10] | [11] | [12]

CCN1CCC[C@H]1CNC(=O)c1cc(S(N)(=O)=O)ccc1OC
not listed: [5] | [18] | [19] | [20]
inactive: all other assays above

CCn1nc(C(=O)O)c(=O)c2cc3c(cc21)OCO3
not listed: [5]
inactive: all other assays above

C[C@@H]1CCN(C(=O)[C@H](CCCN=C(N)N)NS(=O)(=O)c2cccc3c2NC[C@H](C)C3)[C@@H](C(=O)O)C1
not listed: [2] | [14] | [16] | [17] | [18] | [19] | [20]
inactive: all other assays above

Cc1c(NC(C)C)c(=O)n(-c2ccccc2)n1C
not listed: [14] | [16] | [17] | [18] | [19] | [20]
inactive: all other assays above

C/C=C(\C)C#N
not listed: [14] | [15] | [16] | [17] | [18] | [19] | [20]
inactive: all other assays above
